Assay outcomes: PubChem, National Center for Advancing Translational Sciences (NCATS)
Marburg entry inh – qHTS for inhibitors of binding or entry into cells for Marburg Virus. 300,000 tested, 1.8% active. Potency, µM (highest dose often 37.8 µM), most hits filed as inhibitors. AID 540276, 2011. Marburg virus pseudotyped entry inhibition, cell reporter; calls by dose curve; tested in HEK293 cells
HCMV antiviral – qHTS Assay for inhibitors of the human cytomegalovirus (HCMV) | activity change, negative = inhibition, % at 57.5 µM | 410,000 tested, 4.5% active | HFF cells, HCMV-luciferase reporter, 72 h; active compounds read low; in the data active means activity change below about -60%; inconclusive means no clear call, values can overlap the other calls; inactive means above about -39%
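HFF cells seeded 16 h at 37C, treated with compounds, infected with luciferase-reporter HCMV at MOI 1 PFU/cell; luciferase read at 72 h post infection, normalized to buffer-only and Salinomycin controls.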
Vaccinia Venus – qHTS for Stage-Specific Inhibitors of Vaccinia Orthopoxvirus: Venus Reporter Primary qHTS. AID 720580, 2013. Vaccinia virus Venus reporter expression, fluorescence. Potency, µM (titrated, usually from 36.5 µM), most hits filed as inhibitors. 330,000 tested, 0.46% active; calls by dose curve; tested in A549 cells; further: nearly all actives have a fitted effect of over 30% in size
Lassa entry inh – qHTS for Inhibitors of binding or entry into cells for Lassa Virus | Lassa virus pseudotype entry inhibition, cell reporter | Potency, µM (top dose mostly 37.9 µM), actives largely listed as inhibitors | 300,000 tested, 1.2% active | AID 540256, 2011; calls by dose curve; tested in HEK293 cells; further: nearly all actives have a fitted effect of over 50% in size
VACV mCherry inh – qHTS for Stage-Specific Inhibitors of Vaccinia Orthopoxvirus: mCherry Reporter Primary qHTS. Vaccinia virus mCherry reporter infection, fluorescence. Potency, µM (highest dose often 36.5 µM), hits mostly inhibitors. 310,000 tested, 0.63% active. AID 720579, 2013; calls by dose curve; tested in A549 cells; further: nearly all actives have a fitted effect of over 35% in size
FMDV inh – High Throughput Screening for Foot and Mouth Disease Virus Antivirals; AID 1159524, 2015; 410,000 tested, 1.2% active; FMDV antiviral cell-based qHTS; Potency, µM (titrated, usually from 57.9 µM), actives largely listed as inhibitors; calls by dose curve; tested in HEK293T cells; further: read-out not given here; nearly all actives have a fitted effect of over 45% in size
Of the large screens only hits and unclear results are named; the others gave an inactive call. Shown are actives, neighbours in structure and some others; about 6.5% of the full set was active somewhere.

Cc1cccc(CN2CCN(C3CN(CCc4ccccc4)S(=O)(=O)C3)CC2)c1 (stereo unspecified)	HCMV antiviral -62.9, Lassa entry inh inconclusive (no result: Marburg entry inh)
C1=CN2CC=Cc3cc(/C=C/c4ccnc5ccccc45)cc(c32)C1	none (no result: Marburg entry inh, HCMV antiviral, Lassa entry inh, FMDV inh)
CC(C)(C)c1ccc(O[C@@H]2[C@H](O)CO[C@@H]2/C=C/C#Cc2ccccc2)cc1	none (no result: HCMV antiviral, Vaccinia Venus, Lassa entry inh, VACV mCherry inh, FMDV inh)
COc1ccc(NC(=O)CS(=O)c2ccc(F)cc2)cc1 (stereo unspecified)	none
Cc1cccc(NC(=O)C(c2ccccc2Cl)N2CCOCC2)c1 (stereo unspecified)	none
C=CCn1c(SCC(=O)NCCO)nc2sc(C)c(C)c2c1=O	FMDV inh 3.5µM
COc1ccc(C(=O)NC2CC(=O)N(c3ccc4c(c3)OCCO4)C2)cc1 (stereo unspecified)	none (no result: Marburg entry inh)
O=S(=O)(c1cccs1)N1CCCc2nc(-c3ccc(F)cc3)ccc21	none (no result: Marburg entry inh, Vaccinia Venus, Lassa entry inh, VACV mCherry inh, FMDV inh)
CC1=C([N+](=O)[O-])C(c2cccc(Br)c2)C2=C(N1)c1ccccc1C2=O (stereo unspecified)	Marburg entry inh 1.3µM, HCMV antiviral -90, Lassa entry inh inconclusive, FMDV inh inconclusive (no result: Vaccinia Venus, VACV mCherry inh)
N#Cc1cccc(-c2nc3cnc(Oc4cccc(Cl)c4)nc3n(C3CC3)c2=O)c1	none (no result: Marburg entry inh, HCMV antiviral, Vaccinia Venus, Lassa entry inh, VACV mCherry inh)
O=[N+]([O-])c1ccccc1/C=C/C=N/n1c(-c2cc(-c3ccccc3)n[nH]2)n[nH]c1=S	none
CCOC(=O)C1=C(c2ccccc2)NC(SCC(=O)Nc2ccc(C)cc2)=C(C#N)C1c1ccco1 (stereo unspecified)	Marburg entry inh inconclusive, Vaccinia Venus inconclusive
c1ccc2oc(C3=NNC(=NC4CC4)SC3)cc2c1	Marburg entry inh 1.8µM, HCMV antiviral inconclusive, Lassa entry inh 7.3µM (no result: Vaccinia Venus, VACV mCherry inh)
S=C(Nc1ccccc1)Nc1ccc(OCc2ccc(Cl)cc2Cl)cc1	Marburg entry inh inconclusive, HCMV antiviral -80.1, Lassa entry inh inconclusive, FMDV inh 0.316µM (no result: Vaccinia Venus, VACV mCherry inh)
Cc1occc1C(=O)NNC(=S)NCc1ccc(Cl)cc1	HCMV antiviral -68.9, FMDV inh inconclusive (no result: Marburg entry inh, Lassa entry inh)
COc1ccc(-c2cc(C(=O)NCCc3ccc(OC)c(OC)c3)c3c(-c4ccc(F)cc4)[nH]nc3n2)cc1	Lassa entry inh inconclusive (no result: Marburg entry inh)
O=c1c2ccccc2[se]n1-c1ccccc1	Marburg entry inh 18µM, HCMV antiviral -67, Lassa entry inh 15µM
Cc1nc(N)c(CC(Br)CBr)c(Cl)n1 (stereo unspecified)	HCMV antiviral -68.5 (no result: Marburg entry inh, Vaccinia Venus, Lassa entry inh, VACV mCherry inh)
C=CCOc1ccc([C@H]2/C(=C(/O)c3ccc(F)cc3)C(=O)C(=O)N2CCCN(C)C)cc1	none (no result: HCMV antiviral, Vaccinia Venus, Lassa entry inh, VACV mCherry inh, FMDV inh)
CCCc1c(NC(=O)Nc2ccc(F)cc2)cnn1-c1ccc(Cl)cc1	Marburg entry inh inconclusive, HCMV antiviral -81, Vaccinia Venus inconclusive, Lassa entry inh 5µM, FMDV inh inconclusive
Cc1ccc(-n2nnnc2Sc2ccc(S(=O)(=O)NCCN(C)C)cc2[N+](=O)[O-])cc1	Marburg entry inh 9.2µM, HCMV antiviral -100, Vaccinia Venus 11µM, Lassa entry inh inconclusive, VACV mCherry inh inconclusive, FMDV inh 13µM
COc1cccc(CN2C(=O)C(C)N(C(=O)c3c(F)cccc3F)c3ccccc32)c1 (stereo unspecified)	HCMV antiviral -83, FMDV inh 28µM (no result: Marburg entry inh, Vaccinia Venus, Lassa entry inh, VACV mCherry inh)
COc1ccc(CC(=O)NCc2ccc3c(c2)cc(C)n3C)cc1OC	FMDV inh inconclusive (no result: Marburg entry inh, Lassa entry inh)
Cc1ccc2c(c1)C(=O)OC(C(=O)Nc1ccc(C(=O)O)cc1)C2 (stereo unspecified)	FMDV inh inconclusive
CC(O)[C@H]1CN=C(N)N1CCc1cc(C(F)(F)F)cc(C(F)(F)F)c1 (stereo partly specified)	none (no result: Marburg entry inh, Lassa entry inh)
CN(C)S(=O)(=O)c1cccc(C(=O)NC2CCSc3ccccc32)c1 (stereo unspecified)	none
CC(C)N(C(=O)N1CCN(c2ccnc3cc(Cl)ccc23)CC1)C(C)C	Marburg entry inh inconclusive, HCMV antiviral -89.8, Lassa entry inh 11.2µM, FMDV inh inconclusive
Cc1cccc(Nc2cc(C)c3c(O)cccc3n2)c1C	Marburg entry inh inconclusive, HCMV antiviral -65, Vaccinia Venus inconclusive, Lassa entry inh inconclusive, VACV mCherry inh 14µM
COC(=O)[C@@H]1[C@@H](CO)[C@@H]2Cn3c(ccc(Br)c3=O)[C@H]1N2S(=O)(=O)c1cccc(C)c1	none (no result: Marburg entry inh, Vaccinia Venus, Lassa entry inh, VACV mCherry inh, FMDV inh)
O=C(NCCCCCCNC(=O)OCc1ccccc1)OCc1ccccc1	Marburg entry inh inconclusive
COc1ccccc1/C=N/NC(=O)c1ccc(NC(=O)c2ccccc2Br)cc1	HCMV antiviral -66
CC(=O)N=c1scc(-c2ccccc2)n1-c1cccc(O)c1	Marburg entry inh inconclusive, HCMV antiviral -92, Vaccinia Venus inconclusive
CCCc1ccc(OC(C)c2nc(-c3ccc(-n4cccc4)cc3)no2)cc1 (stereo unspecified)	HCMV antiviral inconclusive, FMDV inh inconclusive
COc1ccc(C(=O)C[n+]2ccc(Cl)c3ccc(Cl)cc32)cc1	none (no result: Marburg entry inh, HCMV antiviral, Lassa entry inh, FMDV inh)
CCOC(=O)c1cccn1C1C(=O)N(Cc2ccc(OC)cc2)c2ccc(F)cc21 (stereo unspecified)	none (no result: Marburg entry inh, Vaccinia Venus, Lassa entry inh, VACV mCherry inh, FMDV inh)
Oc1ccccc1N=Nc1ccccc1O	HCMV antiviral -99, Vaccinia Venus inconclusive, VACV mCherry inh inconclusive (no result: Marburg entry inh, Lassa entry inh)
COc1ccc(NC(=O)CN(C)S(=O)(=O)c2cccc3cccnc23)cc1	HCMV antiviral -66 (no result: Marburg entry inh, Lassa entry inh)
Cc1cc(C)nc(NS(=O)(=O)c2ccc(NC(=O)c3nc(SC(C)C)ncc3Cl)cc2)n1	none
CCCCCCCn1c(=O)c(C(=O)Nc2cnccn2)c(O)c2ccccc21	Marburg entry inh inconclusive, HCMV antiviral -62, Lassa entry inh inconclusive
COC(=O)c1ccc(NC(=O)C(=O)NCC(c2cccnc2)N2CCc3ccccc32)cc1 (stereo unspecified)	FMDV inh 11µM (no result: Marburg entry inh)
O=[N+]([O-])c1ccc(NNC(=S)Nc2ccc(F)cc2)cc1	Marburg entry inh inconclusive, HCMV antiviral -99, Vaccinia Venus inconclusive, Lassa entry inh inconclusive, VACV mCherry inh inconclusive
CCOc1c(CNCCSc2nnnn2C)cccc1OC	none
Cc1ccc2nc(/C(C#N)=C\c3ccc([N+](=O)[O-])o3)[nH]c2c1	Marburg entry inh 18µM, HCMV antiviral -103, Lassa entry inh 3.3µM, FMDV inh inconclusive
CCCC(=O)N1CCN(c2ccc(NC(=O)c3cc4ccccc4o3)cc2Cl)CC1	Marburg entry inh inconclusive, HCMV antiviral -103, Vaccinia Venus 10µM, Lassa entry inh 16µM, FMDV inh 4.5µM (no result: VACV mCherry inh)
COCC1CCCN(Cc2cn(Cc3ccccc3)nc2-c2cc3ccccc3o2)C1 (stereo unspecified)	Marburg entry inh 2.51µM, HCMV antiviral -77.7, Lassa entry inh inconclusive
CN(C)C(=O)Oc1ccc(OCc2nc3ccccc3[nH]2)cc1	Marburg entry inh inconclusive, Lassa entry inh 9.2µM
Cc1ccc(N(C)S(=O)(=O)c2cccc(C(=O)OCC(=O)N(C)Cc3ccccc3)c2)cc1	FMDV inh 28.2µM (no result: Marburg entry inh, Lassa entry inh)
Cc1ccc(-c2nsc(SCC(=O)NCC3CCCO3)n2)cc1 (stereo unspecified)	none
O=C(O)c1cccnc1SCc1ccccc1	none (no result: Vaccinia Venus, VACV mCherry inh)
